According to the supplement of paper PMC10849652:
Targets with a hit are over-represented here; the source holds about 7,900 in all. About 0.6% of all pairs of compound and target were hits.

Compound: C1=CC(=CC=C1C2=NC3=C(N2)C=C(C=C3)C(=O)N)OC4=CC=C(C=C4)Cl
Assay: log2 fold change, soluble protein after heating vs DMSO (PISA); higher = thermal stabilisation; K562 cells, 10 uM, 30 min; active = over 0.2 and 3.5 SD of the protein, either way, in both replicates (recomputed)
Summary of the method: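 Thermal stability values are relative to control samples and come from duplicates. They are expressed as log2 fold changes. For measurement, K562 cells (2×10^6 cells/mL) received 10 μM compound for 30 min, and aliquots were heated for 3 min over 48°C-58°C, pooled, and extracted at 4°C in PBS with 0.5% NP-40. Soluble protein, the supernatant after 21,000xg for 90 min, was quantified by TMTpro 16plex LC-MS/MS with equalised channel sums.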

UniProt Q03468, sequence (Q03468 whole entry, looked up): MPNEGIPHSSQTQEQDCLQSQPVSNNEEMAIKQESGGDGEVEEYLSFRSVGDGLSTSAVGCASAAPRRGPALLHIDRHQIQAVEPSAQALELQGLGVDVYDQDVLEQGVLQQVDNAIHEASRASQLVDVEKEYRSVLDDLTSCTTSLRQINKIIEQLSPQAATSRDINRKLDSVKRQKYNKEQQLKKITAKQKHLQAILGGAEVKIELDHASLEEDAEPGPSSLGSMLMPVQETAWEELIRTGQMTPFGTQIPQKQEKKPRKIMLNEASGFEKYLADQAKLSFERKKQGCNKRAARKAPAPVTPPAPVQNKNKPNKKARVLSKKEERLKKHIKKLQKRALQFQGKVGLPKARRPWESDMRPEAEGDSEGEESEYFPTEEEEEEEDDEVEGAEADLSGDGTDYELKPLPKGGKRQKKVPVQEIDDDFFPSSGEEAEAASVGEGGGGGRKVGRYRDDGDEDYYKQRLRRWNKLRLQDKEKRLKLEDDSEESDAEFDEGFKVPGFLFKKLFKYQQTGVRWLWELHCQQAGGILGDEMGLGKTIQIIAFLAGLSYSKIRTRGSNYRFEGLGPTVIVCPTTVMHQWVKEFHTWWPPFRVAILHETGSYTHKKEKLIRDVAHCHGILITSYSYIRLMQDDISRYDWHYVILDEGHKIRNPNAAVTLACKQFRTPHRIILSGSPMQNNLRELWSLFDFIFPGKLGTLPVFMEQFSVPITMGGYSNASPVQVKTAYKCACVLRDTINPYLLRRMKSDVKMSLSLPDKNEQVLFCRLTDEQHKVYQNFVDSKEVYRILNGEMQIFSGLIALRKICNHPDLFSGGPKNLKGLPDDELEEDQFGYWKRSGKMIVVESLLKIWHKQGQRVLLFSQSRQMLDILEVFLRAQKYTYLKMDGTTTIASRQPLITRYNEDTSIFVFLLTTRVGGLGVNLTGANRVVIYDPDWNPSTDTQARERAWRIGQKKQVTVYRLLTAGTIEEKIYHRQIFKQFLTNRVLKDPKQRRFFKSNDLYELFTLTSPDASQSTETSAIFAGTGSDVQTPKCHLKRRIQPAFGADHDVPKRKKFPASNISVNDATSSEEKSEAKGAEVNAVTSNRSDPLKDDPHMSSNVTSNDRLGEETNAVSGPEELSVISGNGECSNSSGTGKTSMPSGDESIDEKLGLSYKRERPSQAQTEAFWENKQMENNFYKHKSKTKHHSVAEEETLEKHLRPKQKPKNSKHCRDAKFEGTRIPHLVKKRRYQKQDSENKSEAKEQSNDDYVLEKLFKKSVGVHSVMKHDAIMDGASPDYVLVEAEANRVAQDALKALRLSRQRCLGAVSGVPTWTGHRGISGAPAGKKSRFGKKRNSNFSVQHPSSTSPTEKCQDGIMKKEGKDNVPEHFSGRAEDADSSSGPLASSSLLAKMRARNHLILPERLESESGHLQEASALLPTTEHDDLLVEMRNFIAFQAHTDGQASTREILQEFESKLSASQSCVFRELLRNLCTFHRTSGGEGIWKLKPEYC
UniProt Q16254, sequence (Q16254 whole entry, looked up): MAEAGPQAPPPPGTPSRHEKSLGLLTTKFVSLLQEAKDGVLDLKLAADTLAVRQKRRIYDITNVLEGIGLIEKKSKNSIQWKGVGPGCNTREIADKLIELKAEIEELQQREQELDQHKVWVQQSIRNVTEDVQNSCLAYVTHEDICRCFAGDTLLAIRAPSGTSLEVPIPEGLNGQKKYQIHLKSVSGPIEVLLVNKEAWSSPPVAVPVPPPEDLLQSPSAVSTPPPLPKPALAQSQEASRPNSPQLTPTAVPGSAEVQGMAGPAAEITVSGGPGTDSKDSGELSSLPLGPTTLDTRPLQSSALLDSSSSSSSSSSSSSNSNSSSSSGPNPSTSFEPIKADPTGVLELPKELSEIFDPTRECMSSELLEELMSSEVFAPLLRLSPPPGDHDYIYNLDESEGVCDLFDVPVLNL
UniProt P39656, sequence (P39656 whole entry, looked up): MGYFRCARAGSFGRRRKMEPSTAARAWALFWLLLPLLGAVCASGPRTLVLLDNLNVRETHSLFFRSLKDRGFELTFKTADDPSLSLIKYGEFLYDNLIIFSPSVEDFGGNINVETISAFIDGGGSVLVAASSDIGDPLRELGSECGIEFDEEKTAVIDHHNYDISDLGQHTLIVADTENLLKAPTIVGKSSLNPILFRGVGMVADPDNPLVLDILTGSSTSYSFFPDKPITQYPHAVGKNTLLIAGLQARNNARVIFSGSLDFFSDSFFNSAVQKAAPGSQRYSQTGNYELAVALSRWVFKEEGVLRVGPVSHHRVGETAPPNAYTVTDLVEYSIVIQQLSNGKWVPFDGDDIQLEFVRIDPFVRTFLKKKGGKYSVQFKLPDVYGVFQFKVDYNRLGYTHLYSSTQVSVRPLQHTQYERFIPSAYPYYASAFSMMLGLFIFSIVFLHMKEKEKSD
UniProt Q16643, sequence (Q16643 whole entry, looked up): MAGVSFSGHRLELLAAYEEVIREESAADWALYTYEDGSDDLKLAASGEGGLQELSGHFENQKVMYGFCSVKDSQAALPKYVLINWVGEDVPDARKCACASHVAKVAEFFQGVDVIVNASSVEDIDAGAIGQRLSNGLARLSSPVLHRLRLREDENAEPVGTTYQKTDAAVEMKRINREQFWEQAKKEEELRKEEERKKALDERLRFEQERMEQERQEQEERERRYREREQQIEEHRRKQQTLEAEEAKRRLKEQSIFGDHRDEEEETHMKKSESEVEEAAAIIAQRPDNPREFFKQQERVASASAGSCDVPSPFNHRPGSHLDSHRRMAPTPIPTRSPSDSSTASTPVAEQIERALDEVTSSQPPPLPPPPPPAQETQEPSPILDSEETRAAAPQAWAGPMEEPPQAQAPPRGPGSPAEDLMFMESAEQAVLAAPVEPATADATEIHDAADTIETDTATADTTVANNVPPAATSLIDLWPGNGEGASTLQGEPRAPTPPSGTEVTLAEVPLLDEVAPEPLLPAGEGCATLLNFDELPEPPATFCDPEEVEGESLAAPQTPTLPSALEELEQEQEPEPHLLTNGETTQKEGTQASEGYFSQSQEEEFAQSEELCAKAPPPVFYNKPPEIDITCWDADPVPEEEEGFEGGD
UniProt Q9UBQ6, sequence (Q9UBQ6 whole entry, looked up): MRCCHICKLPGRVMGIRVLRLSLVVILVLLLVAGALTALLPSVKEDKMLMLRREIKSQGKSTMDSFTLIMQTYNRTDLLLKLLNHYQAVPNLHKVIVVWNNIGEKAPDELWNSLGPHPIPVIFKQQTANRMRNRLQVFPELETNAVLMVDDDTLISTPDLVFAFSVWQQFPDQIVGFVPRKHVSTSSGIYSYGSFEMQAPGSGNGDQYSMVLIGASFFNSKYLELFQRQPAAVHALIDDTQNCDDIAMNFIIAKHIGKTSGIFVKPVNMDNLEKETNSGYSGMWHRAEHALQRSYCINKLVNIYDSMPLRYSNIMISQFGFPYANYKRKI
UniProt P50570, sequence (P50570 whole entry, looked up): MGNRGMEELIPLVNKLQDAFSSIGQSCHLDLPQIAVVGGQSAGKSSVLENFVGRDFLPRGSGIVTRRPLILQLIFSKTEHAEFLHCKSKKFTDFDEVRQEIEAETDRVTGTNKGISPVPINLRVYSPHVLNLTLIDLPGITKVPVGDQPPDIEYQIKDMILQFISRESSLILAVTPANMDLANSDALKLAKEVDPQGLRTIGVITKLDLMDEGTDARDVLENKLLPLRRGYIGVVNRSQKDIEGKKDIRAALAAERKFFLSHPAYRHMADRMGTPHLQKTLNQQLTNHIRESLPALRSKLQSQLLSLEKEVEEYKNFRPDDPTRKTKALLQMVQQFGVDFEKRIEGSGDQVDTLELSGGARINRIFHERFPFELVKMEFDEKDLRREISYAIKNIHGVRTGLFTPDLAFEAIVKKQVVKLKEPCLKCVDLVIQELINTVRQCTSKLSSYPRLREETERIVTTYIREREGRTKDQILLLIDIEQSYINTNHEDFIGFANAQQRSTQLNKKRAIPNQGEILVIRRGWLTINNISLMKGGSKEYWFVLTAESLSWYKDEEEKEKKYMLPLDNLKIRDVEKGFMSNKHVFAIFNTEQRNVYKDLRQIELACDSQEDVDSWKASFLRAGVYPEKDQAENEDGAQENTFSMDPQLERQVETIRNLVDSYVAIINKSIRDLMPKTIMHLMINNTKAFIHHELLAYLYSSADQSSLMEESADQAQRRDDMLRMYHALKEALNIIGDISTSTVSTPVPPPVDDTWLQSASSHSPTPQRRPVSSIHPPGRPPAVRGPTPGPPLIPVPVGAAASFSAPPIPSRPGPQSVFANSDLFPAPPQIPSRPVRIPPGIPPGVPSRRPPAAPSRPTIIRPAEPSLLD
UniProt P35222, sequence (P35222 whole entry, looked up): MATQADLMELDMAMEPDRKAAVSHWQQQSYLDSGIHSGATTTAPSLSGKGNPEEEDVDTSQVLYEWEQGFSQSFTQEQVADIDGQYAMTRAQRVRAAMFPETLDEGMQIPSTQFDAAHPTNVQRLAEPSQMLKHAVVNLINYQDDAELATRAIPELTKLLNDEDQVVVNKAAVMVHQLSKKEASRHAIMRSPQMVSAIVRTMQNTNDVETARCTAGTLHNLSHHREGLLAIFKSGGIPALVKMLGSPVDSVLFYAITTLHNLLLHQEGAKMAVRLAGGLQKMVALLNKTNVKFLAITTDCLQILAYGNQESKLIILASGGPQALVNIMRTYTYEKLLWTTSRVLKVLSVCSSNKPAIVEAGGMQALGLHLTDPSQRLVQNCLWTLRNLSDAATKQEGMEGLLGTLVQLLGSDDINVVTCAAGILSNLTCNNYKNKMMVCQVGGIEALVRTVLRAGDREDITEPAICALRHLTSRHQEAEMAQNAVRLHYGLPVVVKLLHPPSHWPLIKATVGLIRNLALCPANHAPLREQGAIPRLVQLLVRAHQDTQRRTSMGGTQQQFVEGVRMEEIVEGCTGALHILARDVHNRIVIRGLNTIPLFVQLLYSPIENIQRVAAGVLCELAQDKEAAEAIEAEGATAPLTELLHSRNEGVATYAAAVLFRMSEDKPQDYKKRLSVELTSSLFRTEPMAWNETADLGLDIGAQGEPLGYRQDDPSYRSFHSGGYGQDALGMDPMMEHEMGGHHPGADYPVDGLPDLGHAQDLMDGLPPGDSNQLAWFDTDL

log2 fold change, inactive:
CTU1 (UniProt Q7Z7A3) 0.047
DNAJC1 (UniProt Q96KC8) 0.014
EIF4E isoform 2 (UniProt P06730) -0.073
DIP2A (UniProt Q14689) 0.103
DBN1 isoform 3 (UniProt Q16643) 0.039
EXOC6 (UniProt Q8TAG9) -0.025
EXTL2 (UniProt Q9UBQ6) 0.04
DDOST (UniProt P39656) -0.014
DDX39A (UniProt O00148) -0.03
ERCC6 (UniProt Q03468) -0.063
DYRK1A isoform 2 (UniProt Q13627) 0.019
DBR1 (UniProt Q9UK59) 0.025
EEF1G isoform 2 (UniProt P26641) -0.016
DHFR (UniProt P00374) -0.144
EFL1 (UniProt Q7Z2Z2) 0.002
FAM114A2 (UniProt Q9NRY5) -0.002
DNAAF2 (UniProt Q9NVR5) -0.003
EXOC8 (UniProt Q8IYI6) -0.056
DUS3L (UniProt Q96G46) 0.059
DHPS (UniProt P49366) -0.002
EDEM2 (UniProt Q9BV94) 0.09
DHX16 (UniProt O60231) 0.027
ERCC2 (UniProt P18074) 0.033
DHCR24 (UniProt Q15392) 0.092
DNM2 (UniProt P50570) -0.025
EHBP1L1 (UniProt Q8N3D4) -0.005
FAM118B (UniProt Q9BPY3) -0.084
EBNA1BP2 (UniProt Q99848) 0.034
CUTA isoform 2 (UniProt O60888) 0.033
EXOC1 (UniProt Q9NV70) -0.05
DFFB (UniProt O76075) 0.035
ELOVL1 (UniProt Q9BW60) -0.059
FAM3A (UniProt P98173) 0.029
DTWD2 (UniProt Q8NBA8) -0.095
DDB1 (UniProt Q16531) 0.022
E2F4 (UniProt Q16254) -0.003
DPH5 isoform 5 (UniProt Q9H2P9) 0.037
CTNNB1 (UniProt P35222) 0.025
FAM50A (UniProt Q14320) -0.017
